# Reference: PubChem BioAssay (Tox21)
# A number with no mark means an inactive call. Results filed as inconclusive are left out. A call without a number means that no potency is given here. Active and inactive are the calls of the source. Unless noted, calls come from the whole dose curve; as a rule, active = well fitted curve in the direction sought with a large enough effect in the repeat runs; inconclusive = weak or mixed curves; inactive = no such curve, though single readings can be large; an effect the other way counts as inactive or inconclusive.
# How the values were obtained:
# [1] = qHTS assay to identify small molecule antagonists of the estrogen receptor alpha (ER-alpha) signaling pathway using the BG1 cell line in the presence of 0.1 nM 17-beta-estradiol - cell viability counter screen (AID 1259241); note: nearly all actives have a fitted effect of over 40% in size
# In short: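 Viability in VM7Luc4E2 cells after 22 hr compound exposure under 0.1 nM 17beta-estradiol stimulation, by CellTiter-Fluor.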
# [2] = qHTS assay to identify small molecule antagonists of the androgen receptor (AR) signaling pathway using the MDA cell line in the presence of 0.5 nM R1881 - cell viability counter screen (AID 1259242); note: nearly all actives have a fitted effect of over 45% in size
# In short: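 Live-cell protease activity was measured by CellTiter-Fluor fluorescence after 30 min. Before that, MDA-kb2 MMTV-luciferase cells had 16 hr at 37C without CO2, exposed to test compounds and 0.5 nM R1881 final.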
# [3] = target: Androgen receptor (Homo sapiens) (UniProt P10275); assay: qHTS assay to identify small molecule antagonists of the androgen receptor (AR) signaling pathway using the MDA cell line in the presence of 0.5 nM R1881 (AID 1259243); note: nearly all actives have a fitted effect of over 50% in size; note: potency is the fitted concentration of half-maximal effect
# In short: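 Luminescent reporter readout (ONE-Glo, 30 min, room temperature) after 16 hr co-treatment of MDA-kb2 cells with test compounds and 0.5 nM R1881 final, at 37C without CO2. The MMTV-driven luciferase responds to both AR and GR.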
# [4] = qHTS assay to identify small molecule phospholipidosis (PLD) inducers (AID 1259344; active = well fitted curve in the direction sought with a large enough effect; an effect the other way counts as inactive or inconclusive)
# In short: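 Phospholipid accumulation was scored by imaging: fixed, Hoechst-counterstained HepG2 cells stained with LipidTOX Red after 24 h compound exposure at 37 C. Read-outs were pit count and pit intensity per well or per cell, with amiodarone and DMSO controls.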
# [5] = qHTS assay to identify small molecule HDAC inhibitors (AID 1259364); note: top concentration of the series differs between compounds; nearly all actives have a fitted effect of over 45% in size
# In short: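 Luminescence read after 30 min room-temperature HDAC-Glo incubation measures cellular class I/II HDAC activity. Compounds were applied for 2 hr at 37 C to HCT-116 wild-type cells seeded the day before.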
# [6] = qHTS assay to identify small molecule HDAC inhibitors - cell viability counter screen (AID 1259365); note: series mostly up to about 92 µM; nearly all actives have a fitted effect of over 50% in size
# In short: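 Cytotoxicity was gauged in wild-type HCT-116 cells after a brief 2hr treatment with DMSO-dissolved compounds at 37C and 5% CO2, using CellTiter-Glo luminescence developed for 30min at room temperature.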
# [7] = qHTS assay to identify small molecule agonists of the sonic hedgehog signaling (Shh) pathway - cell viability counter screen (AID 1259366); note: nearly all actives have a fitted effect of over 50% in size; note: potency is the fitted concentration of half-maximal effect
# In short: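 Stable Gli1-Luc NIH/3T3 clone, 2,000 cells/well. Compound exposure 24hr at 37C. Read-out: CellTiter-Fluor fluorescence.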
# [8] = qHTS assay to identify small molecule antagonists of the sonic hedgehog signaling (Shh) pathway - cell viability counter screen (AID 1259367); note: nearly all actives have a fitted effect of over 55% in size
# In short: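 Viability was read by CellTiter-Fluor fluorescence in the same wells, reagent added 23 hr into compound treatment and incubated 1 hr at 37C. The 3T3 Gli1-Luc reporter cells (2,000/well) received conditioned medium after compound and ran 24 hr.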
# [9] = qHTS assay to identify small molecule agonists of the sonic hedgehog signaling (Shh) pathway (AID 1259368; calls by dose curve;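 note: NIH/3T3-derived 3T3Gli1-Luc cells carrying a stable Gli1-driven firefly luciferase reporter; series mostly up to about 92 µM; nearly all actives have a fitted effect of over 15% in size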)
# In short: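 Luminescence was read after 30 min at room temperature with luciferase reagent. Before that, 3T3Gli1-Luc cells (NIH/3T3 clone, stable Gli1-Luc reporter; 2,000/well) were exposed to compounds for 24 hr at 37C, 5% CO2, compounds being added 4 hr post-plating.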
# [10] = target: Estrogen receptor (Homo sapiens) (UniProt P03372); assay: qHTS assay to identify small molecule antagonists of the estrogen receptor alpha (ER-alpha) signaling pathway using the BG1 cell line in the presence of 0.1 nM 17-beta-estradiol (AID 1259244); note: nearly all actives have a fitted effect of over 50% in size
# In short: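 Luciferase luminescence (ONE-Glo, 30 min at room temperature) was read after 22 hr at 37C exposure to compounds plus 17beta-estradiol at 0.1 nM final. Cells were VM7Luc4E2 with endogenous ER-alpha and an ERE-driven luciferase, pre-cultured 5 days in hormone-depleted medium.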
# Chain of Estrogen receptor (Homo sapiens) (P03372 whole entry, looked up): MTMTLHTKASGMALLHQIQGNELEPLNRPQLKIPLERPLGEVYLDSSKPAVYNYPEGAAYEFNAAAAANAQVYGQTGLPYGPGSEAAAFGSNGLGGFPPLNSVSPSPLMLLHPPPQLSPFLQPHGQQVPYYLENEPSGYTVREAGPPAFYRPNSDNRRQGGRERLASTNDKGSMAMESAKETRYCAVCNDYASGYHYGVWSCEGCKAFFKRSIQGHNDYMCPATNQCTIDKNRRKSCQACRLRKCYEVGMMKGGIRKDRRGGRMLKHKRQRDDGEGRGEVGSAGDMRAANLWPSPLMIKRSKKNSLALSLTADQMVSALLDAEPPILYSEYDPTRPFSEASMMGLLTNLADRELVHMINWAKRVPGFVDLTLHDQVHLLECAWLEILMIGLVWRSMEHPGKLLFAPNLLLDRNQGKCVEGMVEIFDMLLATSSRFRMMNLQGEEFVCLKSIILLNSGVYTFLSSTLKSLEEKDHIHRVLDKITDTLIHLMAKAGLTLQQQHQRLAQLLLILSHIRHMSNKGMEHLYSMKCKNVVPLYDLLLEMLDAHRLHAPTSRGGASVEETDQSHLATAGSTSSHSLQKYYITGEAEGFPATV
# Chain of Androgen receptor (Homo sapiens) (P10275 whole entry, looked up): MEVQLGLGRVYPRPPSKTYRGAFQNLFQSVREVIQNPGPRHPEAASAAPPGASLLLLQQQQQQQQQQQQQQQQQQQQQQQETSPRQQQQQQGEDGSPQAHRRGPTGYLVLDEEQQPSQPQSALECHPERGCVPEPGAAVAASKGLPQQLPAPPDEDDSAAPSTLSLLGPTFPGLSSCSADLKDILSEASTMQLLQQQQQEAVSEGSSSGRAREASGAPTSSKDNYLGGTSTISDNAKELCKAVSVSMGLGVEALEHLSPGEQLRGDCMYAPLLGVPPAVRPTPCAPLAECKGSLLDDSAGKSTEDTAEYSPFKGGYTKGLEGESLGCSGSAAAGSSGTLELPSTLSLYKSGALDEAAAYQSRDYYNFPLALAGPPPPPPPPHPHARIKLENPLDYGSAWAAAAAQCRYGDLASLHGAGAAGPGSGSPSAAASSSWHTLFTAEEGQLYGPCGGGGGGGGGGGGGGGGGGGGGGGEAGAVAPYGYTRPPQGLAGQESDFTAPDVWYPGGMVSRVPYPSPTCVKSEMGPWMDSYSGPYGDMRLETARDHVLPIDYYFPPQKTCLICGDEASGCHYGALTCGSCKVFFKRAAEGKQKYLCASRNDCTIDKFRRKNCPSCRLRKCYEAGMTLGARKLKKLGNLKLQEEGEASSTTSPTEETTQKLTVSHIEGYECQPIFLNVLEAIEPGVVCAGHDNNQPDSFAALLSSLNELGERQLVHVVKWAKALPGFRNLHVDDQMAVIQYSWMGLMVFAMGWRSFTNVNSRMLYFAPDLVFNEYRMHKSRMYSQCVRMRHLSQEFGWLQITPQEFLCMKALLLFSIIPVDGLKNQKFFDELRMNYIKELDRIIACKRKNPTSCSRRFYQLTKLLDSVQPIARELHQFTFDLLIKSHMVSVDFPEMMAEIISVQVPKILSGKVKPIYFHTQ
SMILES,outcome [1],outcome [2],Potency [3],outcome [4],Potency [5],outcome [6],Potency [7],Potency [8],outcome [9],outcome [10],PLD induction [4]
CCCCCC(C)N (centres undefined),inactive,inactive,inactive,inactive,inactive,inactive,inactive,inactive,inactive,–,–
O=S(=O)(O)c1cc(O)c(O)c(S(=O)(=O)O)c1,inactive,inactive,inactive,–,inactive,inactive,inactive,inactive,inactive,inactive,–
CC[N+](CC)(CC)CCOc1cccc(OCC[N+](CC)(CC)CC)c1OCC[N+](CC)(CC)CC,inactive,inactive,inactive,inactive,inactive,inactive,inactive,inactive,inactive,–,–
C[N+](C)(CCOc1ccccc1)Cc1cccs1,inactive,inactive,inactive,inactive,inactive,inactive,inactive,inactive,inactive,–,–
COCCOC[C@H](CC1(C(=O)NC2CCC(C(=O)O)CC2)CCCC1)C(=O)Oc1ccc2c(c1)CCC2 (some centres undefined),inactive,inactive,inactive,–,inactive,inactive,–,–,inactive,inactive,–
CCCCS(=O)(=O)N[C@@H](Cc1ccc(OCCCCC2CCNCC2)cc1)C(=O)O,inactive,inactive,inactive,–,inactive,–,inactive,inactive,inactive,inactive,-2.88% [at 1.53 µM]
O=C(c1ccccc1O)c1ccccc1O,inactive,inactive,24.1 µM (active),–,inactive,inactive,inactive,inactive,inactive,inactive,–
C=C(C)C(=O)OCC(O)CO (centres undefined),inactive,inactive,inactive,–,inactive,inactive,inactive,inactive,inactive,–,–
NS(=O)(=O)Cc1noc2ccccc12,inactive,inactive,inactive,inactive,inactive,inactive,inactive,inactive,inactive,–,–
CC1(C)OC[C@@H](COC(=O)CCc2ccc(OC[C@@H](O)CNCCNC(=O)N3CCOCC3)cc2)O1,inactive,inactive,inactive,inactive,inactive,inactive,inactive,inactive,inactive,inactive,–
O=C(O)Cc1csc(-c2ccc(Cl)cc2)n1,inactive,inactive,inactive,inactive,inactive,inactive,inactive,inactive,inactive,inactive,–
CC(=O)O[C@@]12CO[C@@H]1C[C@H](O)[C@@]1(C)C(=O)[C@H](O)C3=C(C)[C@@H](OC(=O)[C@H](O)[C@@H](NC(=O)OC(C)(C)C)c4ccccc4)C[C@@](O)([C@@H](OC(=O)c4ccccc4)[C@H]21)C3(C)C,inactive,inactive,inactive,inactive,inactive,inactive,6.68 µM (active),–,inactive,inactive,–
CCCCCCCCCC[N+](C)(C)[O-],inactive,inactive,inactive,–,inactive,inactive,inactive,inactive,inactive,inactive,–
CCOc1c(N2CCOCC2)cnn(C)c1=O,inactive,inactive,inactive,–,inactive,inactive,inactive,inactive,inactive,inactive,–
CCCCOCCOC(=O)COc1cc(Cl)c(Cl)cc1Cl,inactive,inactive,inactive,–,inactive,inactive,inactive,inactive,inactive,inactive,–
CC(C)NNC(=O)c1ccncc1,inactive,inactive,inactive,inactive,inactive,–,inactive,inactive,inactive,–,–
CC(C)(C)c1ccc(-c2ccc(C(C)(C)C)cc2)cc1,inactive,inactive,inactive,–,inactive,inactive,inactive,inactive,inactive,inactive,–
CCOC(=O)COc1cc(-n2ncc(C(F)(F)F)c(C)c2=O)c(F)cc1Cl,inactive,inactive,inactive,–,inactive,inactive,inactive,inactive,inactive,inactive,–
CCOC(=O)C(=O)CCCCCCl,inactive,inactive,inactive,–,inactive,inactive,inactive,inactive,inactive,inactive,–
CC1=NN(c2cccc(S(=O)(=O)O)c2)C(=O)C1,inactive,inactive,inactive,–,inactive,inactive,inactive,inactive,inactive,inactive,–
CC(=O)N1C[C@H](O)C[C@H]1C(=O)O,inactive,inactive,inactive,inactive,inactive,–,inactive,inactive,inactive,inactive,–
CO[C@@]1(NC(=O)CSC[C@@H](N)C(=O)O)C(=O)N2C(C(=O)O)=C(CSc3nnnn3C)CS[C@@H]21,inactive,inactive,inactive,–,inactive,inactive,inactive,inactive,inactive,inactive,–
Cc1nc2ccc(CN(C)c3ccc(C(=O)N[C@@H](CCC(=O)O)C(=O)O)s3)cc2c(=O)[nH]1,inactive,inactive,inactive,inactive,inactive,inactive,inactive,inactive,inactive,–,–
Cc1ccc(C(=O)c2ccc(CC(=O)O)n2C)cc1,inactive,inactive,inactive,inactive,–,inactive,inactive,inactive,inactive,inactive,–
